The panel holds about 83,000 compounds, 20% with a hit somewhere; the sample as a whole holds those more often.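 Single-dose data. Exposure time 48 hours. Values below 10 considered active.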 Active and inactive are the calls of the source.
Key:
Assay in all cases: NCI-60 one-dose screen, 48 h (100 = growth as untreated, 0 = no growth, -100 = all killed)
[1] = test system: NCI-H23 lung; conditions: 10 µM unless noted
[2] = test system: NCI-H322M lung; conditions: 10 µM unless noted
[3] = test system: HOP-62 NSCLC; conditions: 10 µM unless noted
[4] = test system: NCI-H460 lung; conditions: 10 µM unless noted
[5] = test system: HOP-92 NSCLC; conditions: 10 µM unless noted
[6] = test system: NCI-H522 lung; conditions: 10 µM
[7] = test system: A549/ATCC NSCLC; conditions: 10 µM unless noted
[8] = test system: 786-0 renal; conditions: 10 µM unless noted
[9] = test system: DU-145 prostate; conditions: 10 µM unless noted
[10] = test system: K-562 leukemia; conditions: 10 µM unless noted
[11] = test system: MALME-3M melanoma; conditions: 10 µM unless noted
[12] = test system: MDA-MB-231 breast; conditions: 10 µM unless noted
[13] = test system: RXF 393 renal; conditions: 10 µM unless noted
[14] = test system: SF-268 CNS; conditions: 10 µM unless noted
[15] = test system: SF-295 CNS; conditions: 10 µM unless noted
[16] = test system: SF-539 CNS; conditions: 10 µM unless noted
[17] = test system: UACC-257 melanoma; conditions: 10 µM unless noted
[18] = test system: M14 melanoma; conditions: 10 µM unless noted

Measured: growth

O=C1c2ccccc2-c2cn(Cc3ccccc3)c3cccc(c23)C1c1cccnc1 (centres undefined)
active: [6] -12.4%
inactive: [1] 45.5% | [2] 54% | [3] 36% | [4] 23.2% | [5] 76.8% | [7] 42.2% | [8] 52.2% | [9] 60.7% | [10] 26.8% | [11] 38.9% | [12] 52.4% | [13] 57.9% | [14] 58% | [15] 25.9% | [16] 54.7% | [17] 55% | [18] 48.4%

COC(=O)[C@@]12CC[C@@H](C)[C@]3(C[C@@H](c4ccoc4)OC3=O)[C@H]1CC[C@@H]1O[C@@]12C
inactive: [1] 96.1% | [2] 104% | [3] 94.2% | [4] 103% | [5] 92.4% | [6] 84.9% | [7] 103% | [8] 99.3% | [9] 104% | [10] 113% | [11] 101% | [12] 108% | [13] 118% | [14] 95% | [15] 100% | [16] 105% | [17] 99.6% | [18] 99.8%

C[C@]1(CO)C[C@@H](O)C[C@]2(C)[C@@H]1CC[C@@]13C[C@@H]4[C@@H](C[C@H]12)[C@]4(C)C3
inactive: [1] 108% | [2] 103% | [3] 101% | [4] 104% | [5] 103% | [6] 101% | [7] 102% | [8] 104% | [9] 111% | [10] 101% | [11] 94.4% | [12] 98% | [13] 119% | [14] 100% | [15] 104% | [16] 99.4% | [17] 106% | [18] 94.8%

O=c1oc2ccccc2cc1-c1csc(N=Nc2c(O)[nH]c3ccc(Cl)cc23)n1
inactive: [1] 101% | [2] 105% | [3] 117% | [4] 99.9% | [5] 114% | [6] 98.4% | [7] 89.6% | [8] 105% | [9] 108% | [10] 98.7% | [11] 105% | [12] 102% | [13] 129% | [14] 98.4% | [15] 98.6% | [16] 94.5% | [17] 80.1% | [18] 111%

O=C(N/N=C/c1ccc2c(c1)OCO2)c1cnn2c1NC(c1ccccc1)C2 (centres undefined)
inactive: [1] 57.1% | [2] 59.6% | [3] 60.5% | [4] 30.1% | [5] 73.7% | [6] 45.7% | [7] 45% | [8] 78.9% | [9] 60.9% | [10] 29.8% | [11] 55.1% | [12] 53.2% | [14] 66% | [15] 47.3% | [16] 59.1% | [17] 72.4% | [18] 42.7%
active: [13] 6.73%

Cc1ccc(S(=O)(=O)N2CCc3ccc(O)c4c3C2CCc2ccccc2-4)cc1 (centres undefined)
inactive: [1] 95.9% | [2] 99.1% | [3] 106% | [4] 108% | [5] 116% | [6] 82.4% | [7] 102% | [8] 100% | [9] 106% | [10] 94.1% | [11] 97.2% | [12] 95.2% | [13] 117% | [14] 97.1% | [15] 104% | [16] 105% | [17] 105% | [18] 98.6%

COc1ccc(/C=N/NC(=O)c2cnn3c2NC(c2ccccc2)C3)cc1OC1CCCC1 (centres undefined)
inactive: [1] 98.8% | [2] 101% | [3] 87.9% | [4] 100% | [5] 94% | [6] 79.5% | [7] 84.1% | [8] 98.4% | [9] 98.3% | [10] 70.4% | [11] 123% | [12] 66.6% | [13] 104% | [14] 93.4% | [15] 90.7% | [16] 87.2% | [17] 98.7% | [18] 93.5%

O=C1Nc2ccc(Cl)cc2/C1=N/N=C(c1ccccc1)c1ccccc1
inactive: [1] 93.9% | [2] 98.1% | [3] 83.3% | [4] 100% | [5] 94.2% | [6] 83.4% | [7] 91.9% | [8] 102% | [9] 103% | [10] 93.3% | [11] 87.9% | [12] 75.6% | [13] 109% | [14] 97.8% | [15] 92.6% | [16] 97% | [17] 98.5% | [18] 102%

Source: PubChem BioAssay (NCI)
